Reference: PubChem BioAssay (NCI)
This is part of a sample that, as a whole, favours compounds with a hit. Of some 83,000 tested, about 20% had one in any assay.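 The test compound was applied at a single concentration to cells in 96-well plates for 48 hours, and percent growth was recorded.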 The source made the active and inactive calls. How the source made its calls: active means growth percent below 10; inactive means the rest.

Assays:
Experiment in all cases: NCI-60 one-dose screen, 48 h (100 = growth as untreated, 0 = no growth, -100 = all killed)
Conditions in all cases: 10 µM unless noted
T-47D breast = tested on: T-47D breast
BT-549 breast = tested on: BT-549 breast
MDA-MB-435 melanoma = tested on: MDA-MB-435 melanoma
SW-620 colon = tested on: SW-620 colon
MCF7 breast = tested on: MCF7 breast
HCT-116 colon = tested on: HCT-116 colon
HCC-2998 colon = tested on: HCC-2998 colon
KM12 colon = tested on: KM12 colon

Measured: growth

COc1cc(/C=C/C(=O)C(C(=O)/C=C/c2ccc(OC(=O)CCNC34CC5CC(CC(C5)C3)C4)c(OC)c2)C(=O)CCNC23CC4CC(CC(C4)C2)C3)ccc1OC(=O)CCNC12CC3CC(CC(C3)C1)C2 (stereo not given)
active: BT-549 breast -24.2% | MDA-MB-435 melanoma -29.9% | SW-620 colon -22.7% | HCT-116 colon -48.8% | HCC-2998 colon -48% | KM12 colon -5.8%
inactive: T-47D breast 41.6% | MCF7 breast 14.4%

COc1ccc2c(c1)c(CC(=O)[Se]C)c(C)n2C(=O)c1ccc(Cl)cc1
active: BT-549 breast -80.8% | MDA-MB-435 melanoma -20% | HCT-116 colon 0.342%
inactive: T-47D breast 80.6% | SW-620 colon 29.9% | MCF7 breast 16% | HCC-2998 colon 68.8% | KM12 colon 61.6%

O=C(COc1cccc(/C=C2\Oc3ccc4ccccc4c3C2=O)c1)c1ccc(Cl)cc1
inactive: T-47D breast 62.6% | MDA-MB-435 melanoma 96.1% | SW-620 colon 36% | MCF7 breast 63.9% | HCT-116 colon 41.7% | HCC-2998 colon 87.5% | KM12 colon 96.5%
active: BT-549 breast 3.5%

NS(=O)(=O)c1cc(C2(O)NC(=O)c3ccccc32)ccc1Cl (stereo not given)
inactive: T-47D breast 109% | BT-549 breast 97.7% | MDA-MB-435 melanoma 101% | SW-620 colon 109% | MCF7 breast 102% | HCT-116 colon 98.9% | HCC-2998 colon 109% | KM12 colon 111%

CC1(C)CC2(C)CC(=O)C1C(C(=O)O)C2C(=O)O (stereo not given)
inactive: T-47D breast 94.9% | BT-549 breast 116% | MDA-MB-435 melanoma 118% | SW-620 colon 108% | MCF7 breast 95.5% | HCT-116 colon 113% | HCC-2998 colon 103% | KM12 colon 107%

Cc1cc(C(=O)Nc2ccc3cc(CN4CCOCC4)ccc3n2)c(C)n1-c1ccccc1
inactive: SW-620 colon 64.1% | HCT-116 colon 29.4% | HCC-2998 colon 50.8% | KM12 colon 11%
active: T-47D breast -2.49% | BT-549 breast -1.74% | MDA-MB-435 melanoma 4.74% | MCF7 breast 7.41%

CC1C(C)N(C(=O)CCl)c2ccccc2N1C(=O)CCl (stereo not given)
active: T-47D breast -42% | BT-549 breast -86.4% | MDA-MB-435 melanoma -20.9% | SW-620 colon -81.7% | MCF7 breast -49.4% | HCT-116 colon -93.2% | HCC-2998 colon -93.9% | KM12 colon -91.7%

O=C(NCCCl)NCCN1c2nc3ccccc3cc2Sc2cc3ccccc3nc21
inactive: T-47D breast 69% | BT-549 breast 40.3% | MDA-MB-435 melanoma 58.5% | SW-620 colon 41.3% | MCF7 breast 18.3% | HCT-116 colon 31.3% | HCC-2998 colon 35.1% | KM12 colon 71.9%

NS(=O)(=O)c1ccc(-n2nc(-c3ccc(Br)cc3)ccc2=O)cc1
inactive: T-47D breast 77% [100 µM] | BT-549 breast 38.6% [100 µM] | SW-620 colon 63% [100 µM] | MCF7 breast 74.8% [100 µM] | HCT-116 colon 34.8% [100 µM] | HCC-2998 colon 91.9% [100 µM] | KM12 colon 49.6% [100 µM]
active: MDA-MB-435 melanoma 0.0656% [100 µM]

COc1cc(OC)c2c(c1Cl)O[C@]1(C2=O)C(OCc2ccccc2)=CC(=O)C[C@H]1C
active: T-47D breast 8.09% | MDA-MB-435 melanoma -44.5% | HCT-116 colon 7.75% | HCC-2998 colon -5.11% | KM12 colon 7.93%
inactive: BT-549 breast 24.2% | SW-620 colon 19.8% | MCF7 breast 12.7%

Cc1nn(-c2ccccc2)cc1/C=C1\SC(N2CCCCC2)=NC1=O
inactive: T-47D breast 82.4% | BT-549 breast 88.2% | MDA-MB-435 melanoma 92% | SW-620 colon 79.8% | MCF7 breast 55.8% | HCT-116 colon 46.7% | HCC-2998 colon 94.5% | KM12 colon 103%

O=C1/C(=C/c2ccccc2O)C(=S)SN1Cc1ccco1
inactive: T-47D breast 54.2% | BT-549 breast 93.5% | MDA-MB-435 melanoma 56.4% | SW-620 colon 108% | MCF7 breast 15.7% | HCT-116 colon 87.1% | HCC-2998 colon 108% | KM12 colon 69.5%

CCCCc1n(Cc2ccc3ccccc3c2)cc[n+]1Cc1ccc2ccccc2c1
active: T-47D breast -1.14% | BT-549 breast -76.4% | MDA-MB-435 melanoma -77.5% | SW-620 colon 1.48% | MCF7 breast -42.3% | HCT-116 colon -97.2% | HCC-2998 colon -5.21% | KM12 colon -82.5%

CSc1nc2nc3c(nc2c(=O)n1C)C(=O)c1ccccc1C3=O
active: T-47D breast -45.3% | BT-549 breast -94.8% | MDA-MB-435 melanoma -83.6% | SW-620 colon -55.7% | MCF7 breast -62.2% | HCT-116 colon -37.6% | HCC-2998 colon -70.1% | KM12 colon -64.2%

COc1ccc(C2=NN(C(C)=O)C(c3cccc(Nc4ccnc5cc(Cl)ccc45)c3)C2)cc1 (stereo not given)
inactive: T-47D breast 37.5% | BT-549 breast 50.4% | MDA-MB-435 melanoma 41.4% | SW-620 colon 74.4% | MCF7 breast 37.4% | HCT-116 colon 44.3% | HCC-2998 colon 83.1% | KM12 colon 54.1%

CN(C)CCCNc1nn2c(=O)c3ccccc3nc2c2ccccc12
inactive: T-47D breast 92.5% | BT-549 breast 75.6% | MDA-MB-435 melanoma 74.7% | SW-620 colon 57.9% | MCF7 breast 26.7% | HCT-116 colon 25.2% | HCC-2998 colon 70.6% | KM12 colon 66.1%

Cc1cc(=O)[nH]c(/C(=N/Nc2ccccc2)C(=O)c2ccc(Cl)cc2)n1
inactive: T-47D breast 77% | BT-549 breast 97.4% | MDA-MB-435 melanoma 108% | SW-620 colon 94.6% | MCF7 breast 90.1% | HCT-116 colon 86.9% | HCC-2998 colon 109% | KM12 colon 102%

O=C(Nc1ccc(Cl)cc1)Nc1nc2ccc(OC(F)(F)F)cc2o1
inactive: T-47D breast 41.1% | BT-549 breast 146% | MDA-MB-435 melanoma 112% | SW-620 colon 98.4% | MCF7 breast 76.6% | HCT-116 colon 85% | HCC-2998 colon 140% | KM12 colon 68.3%

Oc1c(N=Nc2nn[nH]n2)ccc2ccccc12
inactive: T-47D breast 97.7% | BT-549 breast 83.2% | MDA-MB-435 melanoma 67.7% | SW-620 colon 101% | MCF7 breast 73.7% | HCT-116 colon 76.5% | HCC-2998 colon 103% | KM12 colon 80.1%

CCCCCCCC[Si](OCC)(OCC)OCC
inactive: T-47D breast 96.2% | BT-549 breast 99.1% | MDA-MB-435 melanoma 109% | SW-620 colon 105% | MCF7 breast 98.3% | HCT-116 colon 101% | HCC-2998 colon 105% | KM12 colon 103%

CCn1cnc(C[C@H](NC(=O)[C@H](CCCCNC(=O)Nc2cc(C(F)(F)F)cc(C(F)(F)F)c2)NC(=O)Nc2cc(C(F)(F)F)cc(C(F)(F)F)c2)C(=O)OC)c1
active: T-47D breast -62.8% [100 µM] | BT-549 breast -35.3% [100 µM] | MDA-MB-435 melanoma -65.4% [100 µM] | SW-620 colon -40.9% [100 µM] | MCF7 breast -47% [100 µM] | HCT-116 colon -100% [100 µM] | HCC-2998 colon -20.8% [100 µM] | KM12 colon -43% [100 µM]

NS(=O)(=O)c1ccc(-n2ncc3c(SCc4ccccc4)ncnc32)cc1
inactive: T-47D breast 91.6% | BT-549 breast 91.6% | MDA-MB-435 melanoma 106% | SW-620 colon 95.5% | MCF7 breast 98.7% | HCT-116 colon 82.7% | HCC-2998 colon 127% | KM12 colon 94.1%

Cc1ccc(/C=C(/C#N)n2nnc3ncccc32)cc1
active: T-47D breast 5.39% | MDA-MB-435 melanoma -52.9% | SW-620 colon 9.59% | HCT-116 colon 4.5%
inactive: BT-549 breast 11.3% | MCF7 breast 14.5% | HCC-2998 colon 15.7% | KM12 colon 24.6%

O=c1ncc(-c2ccc(C(F)(F)F)cc2)c(NC2CCCCCC2)[nH]1
inactive: T-47D breast 32.5% | BT-549 breast 72.7% | MDA-MB-435 melanoma 45.3% | SW-620 colon 46.5% | MCF7 breast 40.4% | HCT-116 colon 39.1% | HCC-2998 colon 98.1% | KM12 colon 33.4%

CCOC(=O)c1cnc2c(C)cc(C)cc2c1NCCCN(C)C
inactive: T-47D breast 54.5% | BT-549 breast 61.3% | MDA-MB-435 melanoma 32.3% | SW-620 colon 30.3% | MCF7 breast 15.1% | HCT-116 colon 15.4% | HCC-2998 colon 29% | KM12 colon 31.6%

O=CN1N=C(c2ccc(Cl)cc2)CC1c1cccc(Nc2ccnc3cc(Cl)ccc23)c1 (stereo not given)
inactive: T-47D breast 11.8% | SW-620 colon 27% | MCF7 breast 11.3% | HCC-2998 colon 40.9% | KM12 colon 19.8%
active: BT-549 breast 7.26% | MDA-MB-435 melanoma 4.68% | HCT-116 colon 7.72%

Cc1cc(C)nc(NS(=O)(=O)c2ccc(Nc3nc4nc(SCc5ccccc5)nc(-c5ccc(O)cc5)c4c(=O)[nH]3)cc2)n1
inactive: T-47D breast 79.1% | BT-549 breast 107% | MDA-MB-435 melanoma 94.9% | SW-620 colon 101% | MCF7 breast 104% | HCT-116 colon 103% | HCC-2998 colon 100% | KM12 colon 107%

CN(C)c1ncnc2c1ncn2C1CCCCO1 (stereo not given)
inactive: T-47D breast 105% | BT-549 breast 101% | MDA-MB-435 melanoma 111% | SW-620 colon 106% | MCF7 breast 96.6% | HCT-116 colon 104% | HCC-2998 colon 96.7% | KM12 colon 112%

CCOc1cc(/C=C/C(=O)C(C(=O)/C=C/c2ccc(OC(=O)CNc3nc4ccccc4[nH]3)c(OCC)c2)C(=O)CNc2nc3ccccc3[nH]2)ccc1OC(=O)CNc1nc2ccccc2[nH]1
inactive: T-47D breast 37.3%
active: BT-549 breast -31.3% | MDA-MB-435 melanoma -37.6% | SW-620 colon -71.4% | MCF7 breast 0.893% | HCT-116 colon -61.3% | HCC-2998 colon -41.5% | KM12 colon -70.8%

OCc1n(Cc2ccc3ccccc3c2)cc[n+]1Cc1ccc2ccccc2c1
inactive: T-47D breast 31.3% | BT-549 breast 31.2% | SW-620 colon 67.7% | MCF7 breast 61.8% | HCT-116 colon 35.6% | HCC-2998 colon 39.8% | KM12 colon 39.3%
active: MDA-MB-435 melanoma 5.53%
